Compound activity (PubChem)
Many of the other results were omitted from the sample, so hits are more common in it than they were.
PI4K2A block – inhibitors of human PI4K2A; Q9BTU6; purified PI4K2A, ADP-Glo luminescence, 1 h; hits give low values; activity change, negative = inhibition, % at 76.9 µM; 420,000 tested, 0.13% active; AID 1346378; in the data active = activity change below about -50%; inconclusive = mostly about -30% to -49%
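In this quantitative HTS, ADP production by PI4K2A was quantified luminescently after 1 h at ambient temperature; 100 microM adenosine served as plate-quality control.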
Pin1 inh – inhibitors of human Pin1; Q13526; Pin1 FP peptide displacement, HiFluor488, 10 min; Potency, µM (doses to about 115 µM), actives largely listed as inhibitors; 390,000 tested, 0.009% active; active = well fitted inhibition curve with a large enough effect in the polarisation, with a control signal flat, not every such curve was filed as active; inconclusive = small, poorly fitted or top-dose-only effect, or effect the other way, or a change in a side signal; inactive = no such curve, though single readings can be large or run the other way; the % refers to the polarisation
Target sequence (Q13526 whole entry, looked up): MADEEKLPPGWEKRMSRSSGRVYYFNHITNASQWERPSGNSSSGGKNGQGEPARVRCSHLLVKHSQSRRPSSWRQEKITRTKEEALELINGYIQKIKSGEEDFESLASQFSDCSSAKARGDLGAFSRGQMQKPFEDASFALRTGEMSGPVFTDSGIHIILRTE
PGK inhibitor – blocks T. brucei phosphoglycerate kinase; 380,000 tested, 0.043% active; PGK/GAPDH coupled, Kinase-Glo luminescence, 60 min; Potency, µM (series often up to 57.5 µM), usual class: inhibitors; also: nearly all actives have a fitted effect of over 60% in size
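Recombinant glycosomal PGK reaction used 1,3-bisphosphoglycerate generated in-well by GAPDH (100nM final) in 100mM TEA pH 7.6, 5mM MgCl2, 0.01% Tween-20. After 60 minutes at room temperature, ATP was read by Kinase-Glo Plus luminescence end-point.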
Tb PFK inh-1 – blocks T. brucei phosphofructokinase; Potency, µM (series often up to 57.5 µM), most hits filed as inhibitors; 330,000 tested, 0.17% active; T. brucei PFK, ADP-Glo luminescence; also: nearly all actives have a fitted effect of over 60% in size
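PFK 1.25 nM, F6P 0.5 mM, ATP 0.1 mM, 0.1 M TEA pH 8.0, 5 mM MgCl2, 0.01% Tween20, 0.1% BSA; 45 min RT. ADP-Glo readout. qHTS titration up to 57 uM; curves fitted, compounds curve-classed.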
PI5P4K alpha inh – inhibitors of human PI5P4K alpha | P48426 | PI5P4Kalpha enzyme, ADP-Glo luminescence, 60 min; hits give low values | max response, % | 330,000 tested, 1.2% active | AID 652105; active = max response of -50% or lower; inconclusive = between -30% and -50%; inactive = -30% or higher; also: value at the top dose of about 77 µM
Target sequence (P48426 whole entry, looked up): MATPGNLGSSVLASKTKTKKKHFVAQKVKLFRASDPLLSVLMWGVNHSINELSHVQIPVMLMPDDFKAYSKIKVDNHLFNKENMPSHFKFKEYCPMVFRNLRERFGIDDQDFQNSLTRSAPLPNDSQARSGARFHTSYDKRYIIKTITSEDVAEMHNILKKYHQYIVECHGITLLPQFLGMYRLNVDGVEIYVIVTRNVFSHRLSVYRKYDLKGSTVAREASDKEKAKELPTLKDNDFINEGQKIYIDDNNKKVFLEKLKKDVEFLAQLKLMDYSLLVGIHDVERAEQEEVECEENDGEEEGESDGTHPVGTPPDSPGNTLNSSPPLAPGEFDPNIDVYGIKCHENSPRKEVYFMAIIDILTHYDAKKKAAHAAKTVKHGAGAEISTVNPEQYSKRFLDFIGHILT
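Quantitative HTS of the MLSMR library against PI5P4Kalpha with substrate. ATP added last at 5 microM final; room temperature, 60 minutes. Remaining ATP depleted, ADP converted and read as luminescence.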
TbPFK ATP – inhibits T. brucei PFK measured by ATP depletion; shares compounds with Tb PFK inh-1; Tb PFK enzyme, ATP depletion, Kinase-Glo Plus luminescence; Potency, µM (series often up to 57.5 µM); 1,100 tested, 47% active; AID 504636; calls by dose curve; also: nearly all actives have a fitted effect of over 60% in size
Tb PFK inh-2 – validation of T. brucei phosphofructokinase inhibitors; shares compounds with Tb PFK inh-1; purified T. brucei PFK, ADP-Glo luminescence, 45 min; Potency, µM (series often up to 57.5 µM), most hits filed as inhibitors; 1,100 tested, 41% active; also: nearly all actives have a fitted effect of over 60% in size
A number is an active result; - = inactive; ? = inconclusive; . = no result given. Unless noted, calls follow the shape of the dose curve; as a rule, active = well fitted curve in the direction sought with a large enough effect; inconclusive = small, poorly fitted or top-dose-only effect, or another doubt; inactive = no such curve, though single readings can be large; an effect the other way counts as inactive or inconclusive.

SMILES | PI4K2A block | Pin1 inh | PGK inhibitor | Tb PFK inh-1 | PI5P4K alpha inh | TbPFK ATP | Tb PFK inh-2
COc1ccc(-n2c(C)nc3ccccc3c2=O)c([N+](=O)[O-])c1 | - | - | - | - | - | . | .
O=C(O)CCCNC(=O)c1ccc(NC(=O)Cc2ccc(Cl)cc2)cc1 | - | - | - | ? | - | ? | ?
Cc1cnn(C2CCN(C)CC2)c1N | - | - | - | - | . | . | .
O=C(c1ccco1)N1CCN(C(=O)c2ccc(COc3ccc(Cl)cc3Cl)o2)CC1 | - | ? | - | . | ? | . | .
COC(=O)C1=C(c2ccc(Cl)c(C(F)(F)F)c2)C[C@@H]2CC[C@H]1N2C(=O)NCc1ccc2c(c1)OCO2 | - | - | - | - | - | . | .
Cc1cccc(N2C(=O)NC(=O)/C(=C\c3ccc(N4CCOCC4)cc3)C2=O)c1 | - | - | - | - | ? | . | .
O=C(c1ccccc1F)c1cn(CC(=O)N2CCCCC2)c2ccccc12 | - | - | - | - | . | . | .
COc1ccc(CCNC(=O)c2c(N)n(CCN3CCOCC3)c3nc4ccccc4nc23)cc1OC | - | - | . | - | . | . | .
C=CCn1c(SCC(=O)N2CCOCC2)nc2scc(-c3ccco3)c2c1=O | - | ? | ? | ? | . | ? | -
COC(=O)C(O)(c1ccc(NC(=O)NC2CCCCC2)cc1)C(F)(F)F (configuration not stated) | - | - | - | - | - | . | .
COc1ccc(OC(=O)Nc2ccc([N+](=O)[O-])cc2OC)cc1 | - | - | - | ? | - | . | .
CC(=O)c1cccc(OCC(=O)N(C)CC(=O)NCc2ccco2)c1 | - | . | 14µM | 19µM | - | 2.4µM | 2.7µM
C=CCNC(=O)N1CCc2[nH]c3ccc(F)cc3c2C1 | - | ? | . | ? | - | ? | ?
NS(=O)(=O)c1ccc(CNC(=O)COc2ccc3c4c(c(=O)oc3c2)CCCC4)cc1 | - | - | - | - | - | . | .
COc1ccc(C(=O)CSc2nnc(CNc3ccc(F)cc3)o2)cc1 | - | - | - | 17µM | - | 12µM | 24µM
CCN(CC)C(=O)c1ccc(NC(=O)c2cccc(S(=O)(=O)N3CCN(C)CC3)c2)cc1 | - | - | - | - | - | . | .
O=C(COC(=O)Cc1ccccc1)NC(=O)NC1CCCCC1 | - | - | - | - | - | . | .
CC(C)(C)P(=O)(N1CCOCC1)N1CCOCC1 | - | - | - | - | - | . | .
COc1ccc(OC)c(C2=NOC(C(=O)N3CCC4(CC3)OCCO4)C2)c1 (configuration not stated) | - | - | - | - | . | . | .
CCN(CC)c1ccc(NC2=C(Cl)C(=O)c3ccccc3C2=O)cc1 | - | - | - | ? | - | - | -
O=C1CC(N2CCN(c3ccc(Cl)c(Cl)c3)CC2)C(=O)N1 (configuration not stated) | - | - | - | 6.01µM | - | ? | ?
COc1ccc(C(=S)NCS(=O)(=O)c2ccc(C)cc2)cc1 | - | - | - | 21µM | - | 24µM | 27µM
O=C(Cn1c(=O)c(C(F)(F)F)nc2ccccc21)N1CCC2(CC1)OCCO2 | - | - | - | - | . | . | .
CCn1c(CN2CCN(C)CC2)nc2ccccc21 | - | - | - | . | . | . | .
COc1ccc(CCCc2nnc(SCC(=O)Nc3ccc(C)c(C)c3)o2)cc1 | - | ? | - | - | . | . | .
SMILES | PI4K2A block | Pin1 inh | PGK inhibitor | Tb PFK inh-1 | PI5P4K alpha inh | TbPFK ATP | Tb PFK inh-2
CCOC(=O)C1=C(N)OC2=C(C(=O)CC(C)(C)C2)C1c1cc(CSc2nnnn2C)cs1 (configuration not stated) | - | - | - | ? | - | - | -
O=C(Nc1ccc(Cl)c(Cl)c1)O/N=C/c1ccncc1 | - | - | - | 8.5µM | - | ? | ?
O=c1ccnc(NCCc2ccccc2)[nH]1 | - | - | - | 9.53µM | - | 21.3µM | 26.9µM
COc1nc2ccccc2nc1N1CCN(C)CC1 | - | - | - | - | - | . | .
CN(C)c1cc[n+](CC(O)C[n+]2ccc(N(C)C)cc2)cc1 | - | - | - | - | - | . | .
COC(=O)C1=C(c2ccc(-c3ccccc3)c(F)c2)C[C@@H]2CC[C@H]1N2C(=O)NCc1cccc2ccccc12 | - | - | - | - | - | . | .
CCCCCn1c(=O)c(C(=O)Nc2ncccc2C)c(O)c2ccccc21 | - | - | - | - | - | . | .
COC(=O)c1c(C)n(Cc2ccccc2)c2ccc(O)cc12 | - | - | - | - | - | . | .
COc1cc2c(c(OC)c1O)-c1ccc(OC)c(=O)cc1C(NC(=O)C(F)(F)F)CC2 (configuration not stated) | - | - | - | . | - | . | .
Nc1ncccc1OCc1ccc(Cl)c(Cl)c1 | - | - | - | 13.5µM | - | 5.36µM | 16.9µM
Nc1n[nH]c(=S)n1/N=C1/C(=O)Nc2ccccc21 | - | ? | - | ? | -89 | 3µM | 9.5µM
Cc1noc(NS(=O)(=O)c2ccc(NC(=O)Cc3ccc([N+](=O)[O-])cc3)cc2)c1C | - | - | - | 6.01µM | - | 3.38µM | 12µM
CN1C(=O)NC(=O)C2(Cc3ccccc3N3CCOCC32)C1=O (configuration not stated) | - | - | - | - | . | . | .
COc1ccc(CC(=O)OCC(=O)NC2CC2)cc1 | - | - | - | 24µM | - | ? | -
NS(=O)(=O)c1ccc(NC(=S)NCc2ccc(Cl)cc2)cc1 | - | - | - | 12µM | - | 2.7µM | 5.4µM
O=c1c2ccccc2nc(/C=C/c2ccc(O)cc2)n1-c1ccc(O)cc1 | - | ? | - | - | - | . | .
O=C(Nc1ccc(Cl)cc1C(=O)c1ccccc1Cl)c1ccco1 | - | - | - | - | . | . | .
c1ccc(CCNCc2ccccc2)cc1 | - | - | - | - | - | . | .
C=CCn1c(O)c(/C=N/NC(=O)CCCC)c(=O)[nH]c1=S | - | - | - | - | - | . | .
COc1cc(O)c2c(c1)/C=C/C[C@H](O)[C@H](O)[C@@H](O)/C=C/C[C@H](C)OC2=O | - | . | . | . | . | . | .
CN1C(=O)N(C)C(=O)C2(Cc3c(nc4ccccn4c3=O)N3CCc4ccccc4C32)C1=O (configuration not stated) | - | - | - | - | - | . | .
COc1cccc(N2CC(C(=O)Nc3ccc(F)cc3)CC2=O)c1 (configuration not stated) | - | - | - | 19µM | - | - | -
O=C(O)c1cc2ncc(-c3[nH]ncc3[N+](=O)[O-])cn2n1 | - | ? | - | ? | -56 | - | ?
O=[N+]([O-])c1ccc(NC(=S)NCc2ccc(F)cc2)cc1 | - | ? | - | ? | - | 19µM | ?
O=C1c2ccccc2-n2nnc(-c3ccccc3)c2C2c3ccccc3CCN12 (configuration not stated) | - | . | . | . | - | . | .
O=C(NCc1ccco1)c1ccc2c(=O)n(Cc3ccco3)c(SCC(=O)N3CCCC3)nc2c1 | - | ? | ? | ? | . | ? | ?
